Assay results taken from PubChem BioAssay (NCATS).
Unmarked numbers belong to inactive results. Records with an inconclusive call do not appear. The source made the active and inactive calls. Unless noted, the call rests on the fitted dose curve; in most records, active means well fitted curve in the direction sought with a large enough effect; inconclusive means small, poorly fitted or top-dose-only effect, or another doubt; inactive means no such curve, though single readings can be large; an effect the other way counts as inactive or inconclusive.

Experiments:
[1] = target: Cytochrome P450 1A2 (Homo sapiens) (UniProt P05177); experiment: p450-cyp1a2 (AID 410; calls by dose curve; further: potency means the concentration at half of the fitted maximal effect)
Sequence of Cytochrome P450 1A2 (Homo sapiens) (P05177 whole entry, looked up): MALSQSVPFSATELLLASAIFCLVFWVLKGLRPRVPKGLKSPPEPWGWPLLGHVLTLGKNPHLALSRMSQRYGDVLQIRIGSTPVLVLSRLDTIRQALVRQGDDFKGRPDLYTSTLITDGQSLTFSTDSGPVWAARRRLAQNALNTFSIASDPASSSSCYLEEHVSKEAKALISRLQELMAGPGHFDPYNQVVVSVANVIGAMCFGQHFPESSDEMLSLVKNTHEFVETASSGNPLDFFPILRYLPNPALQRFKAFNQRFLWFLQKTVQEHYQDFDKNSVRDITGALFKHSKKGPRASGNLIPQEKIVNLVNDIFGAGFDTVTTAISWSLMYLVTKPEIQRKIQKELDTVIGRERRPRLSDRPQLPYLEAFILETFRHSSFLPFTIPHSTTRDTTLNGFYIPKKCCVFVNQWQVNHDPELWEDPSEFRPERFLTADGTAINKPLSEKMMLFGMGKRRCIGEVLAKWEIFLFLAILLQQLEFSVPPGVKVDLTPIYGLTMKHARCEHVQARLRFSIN
Method in brief: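 O-Demethylation of luciferin 6' methyl ether by human CYP1A2 is monitored as luciferase luminescence. Substrate sits at Km (100uM); enzyme is 20nM. Values are scaled to 57 uM furafylline as maximal inhibition.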

[2] = target: 3',5'-cyclic-AMP phosphodiesterase 4B (Homo sapiens) (UniProt Q07343); experiment: qHTS Assay for Inhibitors of PDE-IV (AID 607; active means well fitted activation curve with a large enough effect in the main read-out, with a control signal flat, not every such curve was filed as active)
Sequence of 3',5'-cyclic-AMP phosphodiesterase 4B (Homo sapiens) (Q07343 whole entry, looked up): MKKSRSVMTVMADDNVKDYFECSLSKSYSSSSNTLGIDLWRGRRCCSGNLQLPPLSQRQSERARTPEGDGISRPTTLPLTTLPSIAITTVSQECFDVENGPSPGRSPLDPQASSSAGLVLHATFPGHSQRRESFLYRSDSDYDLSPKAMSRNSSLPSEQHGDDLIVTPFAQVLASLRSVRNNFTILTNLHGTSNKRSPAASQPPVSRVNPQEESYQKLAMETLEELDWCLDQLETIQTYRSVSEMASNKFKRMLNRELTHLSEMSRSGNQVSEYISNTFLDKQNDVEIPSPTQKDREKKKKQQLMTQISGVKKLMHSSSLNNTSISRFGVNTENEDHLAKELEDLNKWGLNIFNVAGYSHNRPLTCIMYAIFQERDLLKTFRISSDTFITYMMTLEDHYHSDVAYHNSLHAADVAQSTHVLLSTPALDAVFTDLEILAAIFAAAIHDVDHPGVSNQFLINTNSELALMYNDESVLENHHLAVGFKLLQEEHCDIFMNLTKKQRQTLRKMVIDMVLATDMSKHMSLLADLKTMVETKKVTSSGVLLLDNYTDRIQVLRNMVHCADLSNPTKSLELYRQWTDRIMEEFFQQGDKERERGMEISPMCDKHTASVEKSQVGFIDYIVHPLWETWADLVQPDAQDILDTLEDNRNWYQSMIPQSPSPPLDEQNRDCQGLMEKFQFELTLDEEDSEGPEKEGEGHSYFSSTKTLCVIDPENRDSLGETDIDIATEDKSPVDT
Method in brief: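 HEK293 ACTOne cells with CNG channel (1000/well), endogenous PDE4; membrane potential dye, compounds up to 22.9 uM final. Fluorescence Ex 535/Em 590; RO 20-1724 (100 uM final) as reference.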

[3] = target: Cytochrome P450 2C9 (Homo sapiens) (UniProt P11712); experiment: qHTS Assay for Inhibitors and Substrates of Cytochrome P450 2C9 (AID 883); further: potency means the concentration at half of the fitted maximal effect; nearly all actives have a fitted effect of over 60% in size
Sequence of Cytochrome P450 2C9 (Homo sapiens) (P11712 whole entry, looked up): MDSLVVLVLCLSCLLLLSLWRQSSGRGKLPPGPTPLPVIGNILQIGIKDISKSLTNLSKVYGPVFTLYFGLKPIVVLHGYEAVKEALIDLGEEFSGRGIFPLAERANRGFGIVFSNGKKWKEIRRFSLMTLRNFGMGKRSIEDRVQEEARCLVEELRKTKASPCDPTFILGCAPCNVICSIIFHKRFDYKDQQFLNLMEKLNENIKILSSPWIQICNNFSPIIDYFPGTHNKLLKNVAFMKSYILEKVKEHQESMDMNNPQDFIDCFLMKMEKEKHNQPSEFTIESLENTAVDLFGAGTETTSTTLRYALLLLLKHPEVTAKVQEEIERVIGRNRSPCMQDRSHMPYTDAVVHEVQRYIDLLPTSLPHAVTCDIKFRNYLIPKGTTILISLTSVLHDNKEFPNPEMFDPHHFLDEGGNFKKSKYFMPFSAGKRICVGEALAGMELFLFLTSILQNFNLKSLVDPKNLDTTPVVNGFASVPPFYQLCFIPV
Method in brief: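 Human CYP2C9 (10nM) with Luciferin-H at 100uM (its KM) in 25mM KPO4; compound preincubated 10 min at 37C, then NADPH regeneration for 60 min at 37C. Luciferin read by luminescence after detection reagent; normalized to 57uM sulphaphenazole as full inhibition.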

[4] = target: Cytochrome P450 3A4 (Homo sapiens) (UniProt P08684); experiment: qHTS Assay for Inhibitors and Substrates of Cytochrome P450 3A4 (AID 884); further: potency means the concentration at half of the fitted maximal effect; nearly all actives have a fitted effect of over 50% in size
Sequence of Cytochrome P450 3A4 (Homo sapiens) (P08684 whole entry, looked up): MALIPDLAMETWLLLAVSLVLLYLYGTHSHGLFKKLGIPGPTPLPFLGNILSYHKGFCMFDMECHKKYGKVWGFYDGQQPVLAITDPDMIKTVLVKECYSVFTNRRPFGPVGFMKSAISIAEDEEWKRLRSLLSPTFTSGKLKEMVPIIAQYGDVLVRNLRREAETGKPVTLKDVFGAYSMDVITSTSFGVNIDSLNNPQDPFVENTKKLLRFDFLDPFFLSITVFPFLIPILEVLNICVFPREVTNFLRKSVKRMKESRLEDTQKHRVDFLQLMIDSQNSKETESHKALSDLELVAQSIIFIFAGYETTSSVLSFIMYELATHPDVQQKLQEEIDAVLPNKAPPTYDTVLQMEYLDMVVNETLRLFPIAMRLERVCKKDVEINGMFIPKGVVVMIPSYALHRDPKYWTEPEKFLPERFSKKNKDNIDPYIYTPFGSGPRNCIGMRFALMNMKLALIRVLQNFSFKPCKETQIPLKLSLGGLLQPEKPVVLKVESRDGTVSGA
Method in brief: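 Luminescent readout of luciferin produced by CYP3A4 (20 nM) dealkylation of Luciferin-PPXE, 25 uM (its KM). NADPH-driven reaction ran 60 min at RT after 10 min compound preincubation; data scaled to 57 uM ketoconazole as 100% inhibition.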

[5] = target: Cytochrome P450 3A4 (Homo sapiens) (UniProt P08684); experiment: qHTS Assay for Activators of Cytochrome P450 3A4 (AID 885); further: nearly all actives have a fitted effect of over 65% in size
Method in brief: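 Human CYP3A4 dealkylates Luciferin-PPXE to luciferin, which luciferase detection converts to light. Substrate was at its KM (25uM), buffer 200mM KPO4, reaction 60 min at RT.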

[6] = target: Cytochrome P450 2C19 (Homo sapiens) (UniProt P33261); experiment: qHTS Assay for Inhibitors and Substrates of Cytochrome P450 2C19 (AID 899); further: potency means the concentration at half of the fitted maximal effect; nearly all actives have a fitted effect of over 60% in size
Sequence of Cytochrome P450 2C19 (Homo sapiens) (P33261 whole entry, looked up): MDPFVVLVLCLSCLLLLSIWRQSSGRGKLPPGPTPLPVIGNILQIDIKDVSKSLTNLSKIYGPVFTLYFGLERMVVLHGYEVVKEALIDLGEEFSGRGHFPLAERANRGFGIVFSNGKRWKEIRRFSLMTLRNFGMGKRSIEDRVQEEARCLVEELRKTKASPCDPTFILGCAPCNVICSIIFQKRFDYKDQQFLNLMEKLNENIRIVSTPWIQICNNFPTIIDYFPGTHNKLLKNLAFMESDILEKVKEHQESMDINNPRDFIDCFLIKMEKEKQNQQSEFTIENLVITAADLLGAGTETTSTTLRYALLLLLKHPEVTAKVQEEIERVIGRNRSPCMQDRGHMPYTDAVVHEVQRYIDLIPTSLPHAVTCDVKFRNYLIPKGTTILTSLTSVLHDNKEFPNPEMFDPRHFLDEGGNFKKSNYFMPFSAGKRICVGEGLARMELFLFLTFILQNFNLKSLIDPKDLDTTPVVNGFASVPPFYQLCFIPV
Method in brief: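 5 nM human CYP2C19 with 10uM Luciferin-H EGE (at KM) in 50mM KPO4, compound preincubated 10 min at 37C, then NADPH regeneration for 60 min at 37C. Luciferin read by luminescence after detection reagent; normalized to 57uM ketoconazole as full inhibition.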

[7] = target: Mitogen-activated protein kinase 10 (Mus musculus) (UniProt Q61831); experiment: JNK3 AlphaScreen Assay (AID 530; active means well fitted curve in either direction with a large enough effect, not every such curve was filed as active;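 further: kinase came from lysate of stimulated human HepG2 cells; signal reports phosphorylation of biotinylated GST-cJun 1-79 at Ser73 with 10 µM ATP; series mostly up to about 57 µM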)
Method in brief: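 Activity was read by AlphaScreen after JNK3-containing HepG2 lysate (cytokine pre-activated) phosphorylated biotinylated GST-cJun with 10 uM ATP at room temperature. Phospho-Ser73 cJun antibody with Protein-A acceptor beads provided detection.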

| Compound | Potency [1] | Potency [2] | Potency [3] | Potency [4] | Potency [5] | Potency [6] | Potency [7] |
| --- | --- | --- | --- | --- | --- | --- | --- |
| COC(=O)[C@@]1(Cc2ccccc2)[C@H]2c3cc(C(=O)N4CCCC4)n(Cc4ccccn4)c3C[C@H]2CN1C(=O)c1ccccc1 | inactive | inactive | 0.199 µM (active) | 2 µM (active) | inactive |  |  |
| COC(=O)[C@@]1(Cc2ccccc2)[C@H]2c3cc(C(=O)N4CCCC4)n(CC4CC4)c3C[C@H]2CN1C(=O)c1ccccc1 | inactive | inactive |  | 3.16 µM (active) | inactive | 3.16 µM (active) |  |
| CCCC[C@@H]1C[C@H]1C(NC(=O)c1cccs1)c1ccc(Cl)cc1 (some centres not stated) | 1 µM (active) | inactive |  | 5.01 µM (active) | inactive | 0.0794 µM (active) |  |
| CCC/C=C(\CCC)C(NC(=O)OCC(C)C)c1ccc(C(=O)OC)cc1 (configuration not stated) | 15.8 µM (active) | inactive | 3.98 µM (active) |  | inactive |  |  |
| CCC/C=C(\CCC)C(NS(=O)(=O)c1ccc(Cl)cc1)c1ccc(C(=O)OC)cc1 (configuration not stated) | 3.16 µM (active) |  | 3.16 µM (active) | 3.98 µM (active) | inactive | 1.58 µM (active) |  |
| CCc1cccc2nc3c(c([Si](C)(C)C)c12)Cn1c-3cccc1=O | 2.51 µM (active) |  |  |  | inactive |  | inactive |
